Assay [1] can be described thus: Quantitative High-Throughput drug screen in 47 multiple myeloma cell lines against the NCATS MIPE library collection: Delta47_JCRB cell viability assay (AID 1918925; note: potency is the fitted concentration of half-maximal effect; nearly all actives have a fitted effect of over 45% in size). The conditions noted are these: Delta47 myeloma viability, CellTiter-Glo ATP, 48 h; series mostly up to 45.8 µM. In a few lines:
(§1)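 Approved and investigational drugs from MIPE 4.0 were added by pin tool to 500 cells per well. After 48 hours at 37C, ATP-based CellTiter-Glo luminescence indicated remaining viability.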
(Cellular ATP, detected with luciferase, serves as a proxy for viable cell number.)

Assay [2] is described as follows: Quantitative High-Throughput drug screen in 47 multiple myeloma cell lines against the NCATS MIPE library collection: EJM_DSMZ cell viability assay (AID 1918926; note: potency is the fitted concentration of half-maximal effect; nearly all actives have a fitted effect of over 30% in size). The conditions noted are these: EJM myeloma cell viability, CellTiter-Glo ATP, 48 h; series mostly up to 45.8 µM. A digest of the protocol:
as §1

A short description of assay [3]: Quantitative High-Throughput drug screen in 47 multiple myeloma cell lines against the NCATS MIPE library collection: ARP1_JJKsccF8 cell viability assay (AID 1918928; note: potency is the fitted concentration of half-maximal effect; nearly all actives have a fitted effect of over 40% in size). The conditions noted are these: ARP1 myeloma cells viability, CellTiter-Glo ATP, 48 h; series mostly up to 45.8 µM. In a few lines: (§2)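 Cell viability inhibition in this qHTS is measured via ATP content (CellTiter-Glo) after 48 h drug exposure at 37 °C. Wells hold 500 cells; DMSO-treated wells define 100% and medium-only wells 0%.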

The nature of assay [4]: Quantitative High-Throughput drug screen in 47 multiple myeloma cell lines against the NCATS MIPE library collection: Karpas620_DSMZ cell viability assay (AID 1918959). Note: nearly all actives have a fitted effect of over 30% in size. Note: potency is the fitted concentration of half-maximal effect. The conditions noted are these: Karpas620 myeloma viability, CellTiter-Glo ATP luminescence, 48 h; series mostly up to 45.8 µM. In a few lines:
(§3)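 Relative luminescence from CellTiter-Glo served as the viability signal, referenced to DMSO-treated (100%) and cell-free medium (0%) controls. Treatment lasted 48 hours at 37C with 500 cells per well.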

Assay [5] in a line: Quantitative High-Throughput drug screen in 47 multiple myeloma cell lines against the NCATS MIPE library collection: KMM1_JCRB cell viability assay (AID 1918960). Note: nearly all actives have a fitted effect of over 30% in size. Note: potency is the fitted concentration of half-maximal effect. The conditions noted are these: KMM1 myeloma viability, CellTiter-Glo ATP luminescence, 48 h; series mostly up to 45.8 µM. In a few lines: as §2
Assay [6] can be described thus: Quantitative High-Throughput drug screen in 47 multiple myeloma cell lines against the NCATS MIPE library collection: Karpas417_ECACC cell viability assay (AID 1918961). Note: potency is the fitted concentration of half-maximal effect. The conditions noted are these: Karpas417 myeloma viability, CellTiter-Glo ATP luminescence, 48 h; viability (% of DMSO): at 45.8 µM (top of the series). A digest of the protocol:
as §3

A short description of assay [7]: Quantitative High-Throughput drug screen in 47 multiple myeloma cell lines against the NCATS MIPE library collection: JIM3_ECACC cell viability assay (AID 1918963; note: potency is the fitted concentration of half-maximal effect; nearly all actives have a fitted effect of over 35% in size). The conditions noted are these: JIM3 myeloma viability, CellTiter-Glo ATP, 48 h; series mostly up to 45.8 µM. In a few lines:
as §3

Assay [8] in a line: Quantitative High-Throughput drug screen in 47 multiple myeloma cell lines against the NCATS MIPE library collection: INA6_PLB cell viability assay (AID 1918965; note: potency is the fitted concentration of half-maximal effect; nearly all actives have a fitted effect of over 55% in size). The conditions noted are these: INA6 myeloma viability, CellTiter-Glo ATP luminescence, 48 h; series mostly up to 45.8 µM. A digest of the protocol: as §3
The nature of assay [9]: Quantitative High-Throughput drug screen in 47 multiple myeloma cell lines against the NCATS MIPE library collection: JJN3_DSMZ cell viability assay (AID 1918966; note: potency is the fitted concentration of half-maximal effect; nearly all actives have a fitted effect of over 50% in size). The conditions noted are these: JJN3 myeloma cells viability, CellTiter-Glo ATP, 48 h; series mostly up to 45.8 µM. In a few lines: as §1
A short description of assay [10]: Quantitative High-Throughput drug screen in 47 multiple myeloma cell lines against the NCATS MIPE library collection: H1112_PLB cell viability assay (AID 1918967; note: potency is the fitted concentration of half-maximal effect; nearly all actives have a fitted effect of over 30% in size). The conditions noted are these: H1112 myeloma cells viability, ATP luminescence, 48 h; series mostly up to 45.8 µM. In a few lines: as §1
A short description of assay [11]: Quantitative High-Throughput drug screen in 47 multiple myeloma cell lines against the NCATS MIPE library collection: Karpas25_ECACC cell viability assay (AID 1918968; note: potency is the fitted concentration of half-maximal effect; nearly all actives have a fitted effect of over 35% in size). The conditions noted are these: Karpas25 myeloma viability, CellTiter-Glo ATP, 48 h; series mostly up to 45.8 µM. In a few lines:
as §1

A short description of assay [12]: Quantitative High-Throughput drug screen in 47 multiple myeloma cell lines against the NCATS MIPE library collection: KMS27_JCRB cell viability assay (AID 1918970). Note: nearly all actives have a fitted effect of over 30% in size. Note: potency is the fitted concentration of half-maximal effect. The conditions noted are these: KMS27 myeloma cells, CellTiter-Glo ATP viability, 48 h; series mostly up to 45.8 µM. In a few lines:
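Each line is seeded at 500 cells per well and treated with library compounds for 48 hours under 37 °C, 5% CO2. CellTiter-Glo is then added for 5 min at room temperature before median relative luminescence is recorded.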

The nature of assay [13]: Quantitative High-Throughput drug screen in 47 multiple myeloma cell lines against the NCATS MIPE library collection: KMS12BM_JCRB cell viability assay (AID 1918971). Note: potency is the fitted concentration of half-maximal effect; nearly all actives have a fitted effect of over 35% in size. The conditions noted are these: KMS12BM myeloma viability, CellTiter-Glo ATP, 48 h; series mostly up to 45.8 µM. In a few lines:
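Luminescent ATP measurement with CellTiter-Glo gives viability, scaled between DMSO-only wells (100%) and media-only wells (0%). Cells, 500 per well, faced library compounds for 48 hours at 37C.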

A short description of assay [14]: Quantitative High-Throughput drug screen in 47 multiple myeloma cell lines against the NCATS MIPE library collection: KMS12PE_JCRB cell viability assay (AID 1918972). The conditions noted are these: KMS12PE myeloma viability, CellTiter-Glo ATP, 48 h; series mostly up to 45.8 µM. A digest of the protocol: as §3
A short description of assay [15]: Quantitative High-Throughput drug screen in 47 multiple myeloma cell lines against the NCATS MIPE library collection: KMS20_JCRB cell viability assay (AID 1918973). Note: potency is the fitted concentration of half-maximal effect; nearly all actives have a fitted effect of over 45% in size. The conditions noted are these: CellTiter-Glo ATP, 48 h; series mostly up to 45.8 µM. In a few lines: as §1
A short description of assay [16]: Quantitative High-Throughput drug screen in 47 multiple myeloma cell lines against the NCATS MIPE library collection: KMS21BM_JCRB cell viability assay (AID 1918974). The conditions noted are these: ATP luminescence, 48 h; viability: at 45.8 µM (top of the series) unless noted. In a few lines:
as §1

Inconclusive results are not listed. Activity calls are given as the source filed them. Calls come from the whole dose curve; as a rule, active = well fitted curve in the direction sought with a large enough effect; inconclusive = small, poorly fitted or top-dose-only effect, or another doubt; inactive = no such curve, though single readings can be large; an effect the other way counts as inactive or inconclusive.

Take `Nc1nc(Nc2ccc(S(N)(=O)=O)cc2)nn1C(=O)c1c(F)cccc1F`: the Potency in assay [1] is 2.64 µM (active); in [2], 6.62 µM (active); in [3], 9.35 µM (active); in assay [4], 5.9 µM (active); in [5], 4.18 µM (active); in assay [6], 3.32 µM (active). For the same molecule, the Potency was 7.43 µM (active) in [7]; 1.48 µM (active) in [8]; 5.26 µM (active) in [9]; 8.33 µM (active) in [10]; 6.62 µM (active) in assay [11]; 4.18 µM (active) in [12]. Further, the Potency is 5.9 µM (active) in [13], 6.62 µM (active) in [14] and 4.18 µM (active) in assay [15].
Regarding `CCCCc1nc2cc(C=CC(=O)NO)ccc2n1CCN(CC)CC`, the Potency in assay [1] is 0.469 µM (active); in [2], 1.32 µM (active); in assay [3], 0.148 µM (active); in [7], 2.64 µM (active); in assay [9], 0.743 µM (active); in assay [10], 1.87 µM (active). Further, the results for the Potency in [11], in assay [13] and in [15] were 0.372 µM (active), 0.059 µM (active) and 0.209 µM (active), respectively.
As for `O=C(NCCCNc1nc(Nc2cccc(NC(=O)N3CCCC3)c2)ncc1I)c1cccs1`, the Potency is 4.69 µM (active) in [1]; 14.8 µM (active) in [2]; 16.6 µM (active) in assay [3]; 5.26 µM (active) in [7]; 0.662 µM (active) in [8]; 16.6 µM (active) in assay [9]. Besides, the Potency is 9.35 µM (active) in assay [10], 5.26 µM (active) in assay [11], 18.7 µM (active) in assay [13] and 3.32 µM (active) in assay [15]. Also, the Potency entry in [4], in [5], in assay [12] and in assay [16] was “inactive” throughout.
On to `Nc1ccc(C(=O)c2cc3c(ccc4ccccc43)[nH]2)cc1`, for which the Potency in assay [1] is 1.87 µM (active); in [2] it was 4.18 µM (active); in assay [3], 2.96 µM (active); in assay [7], 2.64 µM (active); in assay [8] it was 2.64 µM (active); in assay [9], 7.43 µM (active). Further, the Potency in [11] was 3.72 µM (active); in [13] it was 2.64 µM (active).

These data come from PubChem BioAssay (NCATS).
